Screens: PubChem BioAssay, National Center for Advancing Translational Sciences (NCATS)
Most compounds without a hit are left out; they make up all but 2.6% or so of the library.
AT treatment: potential ataxia-telangiectasia treatments restoring KAP-1 phosphorylation. F2112 A-T fibroblasts, KAP-1 phosphorylation AlphaLISA; neocarzinostatin DNA damage 30 min before lysis. Potency, µM (highest dose often 57.5 µM), inactives show at the highest dose activation, actives largely listed as activators. hit rate 0.19% among 320,000. AID 485349; note: potency is the fitted concentration of half-maximal effect; % of control where 0% means no effect; nearly all actives have a fitted effect of over 45% in size
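hTERT-immortalized A-T patient fibroblasts (F2112), 500 cells/well in OPTI-MEM, 1% FBS, got compounds for 60 min, then NCS for 30 min at 37C. Lysates were then assayed for phospho-KAP-1 by AlphaLISA (anti-pKAP1 donor, anti-KAP1 acceptor beads), 6 hr at 25C.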
TCR act: activators of T cell receptors. primary human leukocytes, anti-CD3, IL-2 HTRF, 48 h. Potency, µM (top dose mostly 9.22 µM), for inactives: at the top dose activation of IL-2 secretion, actives largely listed as activators. 330,000 tested, under 10 active. AID 504894; note: % of control where 0% means no effect
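Primary human leukocytes incubated 48 hr with anti-CD3 beads plus compound, without co-stimulation. Secreted IL-2 measured by HTRF (europium cryptate/d2 anti-IL-2 pair, 320 nm excitation, 665 nm emission).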
Nrf2 inh: Nrf2 pathway inhibition. A549 ARE-Fluc reporter, luciferase luminescence, 18-24 h. Potency, µM (series often up to 46 µM), for inactives: top-dose activity change, negative = inhibition, most hits filed as inhibitors. hit rate 2.1% among 360,000; note: potency is the fitted concentration of half-maximal effect; % is set by controls: 0 for no effect and ±100 for the full control effect; nearly all actives have a fitted effect of over 60% in size
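A549 ARE_Fluc cells (5000/well, 5% FBS OPTI-MEM) pre-incubated 2 h, then treated with compounds 18-24 h at 37C/5% CO2 in concentration-response. CellTiter-Fluor viability read first; BugLite luciferase luminescence after 15 min at room temperature gives Nrf2 activity.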
CCT chaperon mod: modulators of cytosolic chaperonin (CCT/TRiC) activity | purified chaperonin ATPase assay, HTRF ADP detection, 30 min | activity change, % (test concentration not listed), hits read low | hit rate 0.3% among 360,000 | AID 651819; in the data active = activity change below about -30%; note: % is set by controls: 0 for no effect and ±100 for the full control effect
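TRiC (40 or 20 nM final, by batch activity) in 30 mM Tris pH 7.4, 100 mM KCl, 5 mM MgCl2, 1 mM DTT was treated with compound at 76 uM single dose, then 10 uM ATP, 30 min at 37 °C. ADP was read by HTRF Transcreener.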
Nrf2 activator: activators of Nrf2 (ARE) signaling. AREc32 ARE-luciferase reporter (MCF7-derived line), luminescence, 24 h. Potency, µM (doses to about 46.1 µM), for inactives: at the top dose activation, hits mostly activators. hit rate 0.31% among 410,000; note: potency is the fitted concentration of half-maximal effect; % of control where 0% means no effect; nearly all actives have a fitted effect of over 65% in size
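For detection, Steady-Glo was added and plates sat 30 min at RT; before that, AREc32_Fluc cells grown overnight in OPTI-MEM/5% FBS had been treated with 23 nL compound for 24 hr at 37 deg C.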
A549 tox-1: A549 cytotoxicity, counter-screen for Nrf2 inhibitors. hit rate 0.16% among 390,000. A549 ARE-Fluc cells, CellTiter-Fluor viability, 18-24 h. Potency, µM (series often up to 46 µM), for the others: top-dose activity change, negative = cytotoxicity, most hits filed as inhibitors; note: potency is the fitted concentration of half-maximal effect; % is set by controls: 0 for no effect and ±100 for the full control effect
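A549 ARE_Fluc cells in 5% FBS OPTI-MEM were exposed to compounds in concentration-response for 18-24 h at 37 deg C. Viability was read by CellTiter-Fluor fluorescence (Ex 405/Em 525) after 30 min, before the luciferase read.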
FLuc counter 3: firefly luciferase inhibition, Nrf2 hit validation. Potency, µM (series often up to 57.5 µM), for inactives: at the top dose activity change, negative = inhibition, most hits filed as inhibitors. hit rate 4% among 1,400. shares compounds with Nrf2 inh. purified firefly luciferase, luminescence inhibition. AID 720522; note: potency is the fitted concentration of half-maximal effect; % is set by controls: 0 for no effect and ±100 for the full control effect; nearly all actives have a fitted effect of over 65% in size
Target sequence (P08659 whole entry, looked up): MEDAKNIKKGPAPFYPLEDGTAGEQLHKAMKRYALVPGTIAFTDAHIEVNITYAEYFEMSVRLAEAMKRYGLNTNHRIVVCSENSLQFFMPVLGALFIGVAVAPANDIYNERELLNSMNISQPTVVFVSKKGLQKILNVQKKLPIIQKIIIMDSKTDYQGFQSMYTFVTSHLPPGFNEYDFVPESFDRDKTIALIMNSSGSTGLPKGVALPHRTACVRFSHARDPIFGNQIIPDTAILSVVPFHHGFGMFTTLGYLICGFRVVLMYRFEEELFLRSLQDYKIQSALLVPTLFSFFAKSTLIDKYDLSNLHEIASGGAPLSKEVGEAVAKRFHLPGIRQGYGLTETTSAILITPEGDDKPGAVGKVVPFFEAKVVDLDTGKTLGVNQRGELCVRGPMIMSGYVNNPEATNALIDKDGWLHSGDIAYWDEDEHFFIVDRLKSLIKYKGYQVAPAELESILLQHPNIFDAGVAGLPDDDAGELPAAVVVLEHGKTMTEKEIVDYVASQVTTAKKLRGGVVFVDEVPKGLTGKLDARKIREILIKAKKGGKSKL
A549 tox-2: A549 cytotoxicity, Nrf2 inhibitor counterscreen; A549 ARE-Fluc cells, cytotoxicity counterscreen; Potency, µM (highest dose often 46.1 µM), inactives show at the highest dose activity change, negative = cytotoxicity, most hits filed as inhibitors; shares compounds with Nrf2 inh; hit rate 2% among 1,400;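 note: potency is the fitted concentration of half-maximal effect; cells exposed to compounds for 18 to 24 hours; % is set by controls: 0 for no effect and ±100 for the full control effect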
ARE-Fluc inh: confirmation of Nrf2 inhibitors in A549 ARE reporter cells; hit rate 74% among 1,400; A549 ARE-firefly luciferase reporter, luminescence; Potency, µM (titrated, usually from 46.1 µM), for the others: at the top dose activity change, negative = inhibition, actives largely listed as inhibitors; shares compounds with Nrf2 inh; note: potency is the fitted concentration of half-maximal effect; % is set by controls: 0 for no effect and ±100 for the full control effect; nearly all actives have a fitted effect of over 65% in size
Starred values were filed as active, the others as inactive; ? = inconclusive; . = no result shown; [ ] = remark or other dose. Unless noted, calls come from the whole dose curve; as a rule, active = well fitted curve in the direction sought with a large enough effect; inconclusive = small, poorly fitted or top-dose-only effect, or another doubt; inactive = no such curve, though single readings can be large; an effect the other way counts as inactive or inconclusive.

SMILES | AT treatment | TCR act | Nrf2 inh | CCT chaperon mod | Nrf2 activator | A549 tox-1 | FLuc counter 3 | A549 tox-2 | ARE-Fluc inh
CN(c1ccccc1)S(=O)(=O)c1cccc(NC(=O)CSc2nnc(N)s2)c1 | -3% | 2%[46.1 µM] | ? | -2 | 0% | -2% | . | . | .
CC(=O)N1c2ccc(S(=O)(=O)N3CCC(C(=O)Nc4cccc(C(F)(F)F)c4)CC3)cc2CC1C (stereo not given) | 0% | -2% | 4.6µM* | 0 | 1% | -16% | 2% | -11% | 12µM*
COc1ccc(CCN(C)C(=O)Cc2ccc(-c3ccccc3)cc2)cc1OC | -3% | 5% | 5.8µM* | -9 | 3% | -1% | 0% | -2% | 18µM*
Cc1ccc(-c2csc(Cc3nc(-c4cc5ccccc5oc4=O)cs3)n2)cc1 | 4% | 0% | 4.6µM* | 0 | -1% | -3% | -1% | -4% | 7.3µM*
CCOC(=O)Cc1csc(NC(=S)NC(=O)c2ccccc2)n1 | -16% | -8%[46.1 µM] | 0% | 0 | -2% | 5% | . | . | .
COc1ccc(/C=N\NC(=O)c2ccccc2Br)cc1COc1c(F)c(F)cc(F)c1F | 9% | 2% | 5.2µM* | 0 | 2% | ? | 1% | -7% | ?
COc1ccc(C2CC(=O)c3cc(-c4nc(-c5cccc([N+](=O)[O-])c5)cs4)c(=O)n(-c4ccccc4N)c3C2)cc1 (stereo not given) | . | . | ? | . | 8% | -9% | . | . | .
Cc1ccc(CCNc2ncnc(Cl)c2N)cc1 | . | 7% | 3.7µM* | -1 | 2% | ? | ? | -3% | ?
CN(Cc1ccccc1)C1=CC(=[N+]2CCCC2)CC(C)(C)C1 | 14% | 0% | 4.6µM* | -1 | 3% | 1% | -19% | ? | 18µM*
COc1cc2c(C(=O)N3CCN(C)CC3)c(C)n(-c3ccccc3)c2cc1Br | 1% | 5% | 1% | 0 | 0% | -3% | . | . | .
CCOc1ccccc1N1CCN(c2ncnc3scc(-c4ccc(OC)cc4)c23)CC1 | 8% | -3% | ? | -3 | -1% | -4% | . | . | .
Cn1cc(S(=O)(=O)N2CCCC2)cc1C(=O)NCc1ccc(Cl)cc1 | 2% | -3% | -8% | -1 | 2% | 17% | . | . | .
Cc1cc(N(C)C)cc(C)c1/C=C/c1cc[n+](C)c2ccccc12 | . | . | . | . | . | . | -12% | -22% | .
CCOC(=O)c1c(NC(=O)OC)sc2c1CCC2 | 4% | -19% | -5% | -3 | 4% | 4% | . | . | .
CCc1ccc(NC(=O)Cn2cc([N+](=O)[O-])nc2C)cc1 | 1% | 3% | ? | 1 | 4% | 10% | . | . | .
Cc1ccccc1-c1csc2ncnc(Sc3nnnn3C)c12 | . | . | -10% | . | . | 1% | . | . | .
COCC1CCN(C(=O)c2cc(COc3ccc4ncccc4c3)on2)CC1 | 6% | -1% | 3.7µM* | -2 | -1% | -27% | -12% | -5% | 7.3µM*
Cc1ccc(-c2cc[n+](Cc3ccccc3)cc2)cc1 | -1% | -8% | 7.3µM* | 1 | -1% | -8% | 1% | -2% | 9.2µM*
Cc1ccc(-c2cn3c(n2)sc2cc(C(=O)NC4CCCCC4)ccc23)cc1 | . | . | 7% | . | 3% | -1% | . | . | .
COCCN(C(=O)CC1C(=O)NCCN1CC(c1ccccc1)c1ccccc1)C(C)C (stereo not given) | 6%[11.5 µM] | 0% | -11% | -1 | 0% | 1% | . | . | .
Cc1cc(C)c(CN2CCN(C(=O)Cn3cnc4c(NCc5ccccc5)ncnc43)CC2)c(C)c1 | 5% | -7%[46.1 µM] | 3.7µM* | 1 | 1% | -8% | 1% | ? | 0.65µM*
NS(=O)(=O)OCCCc1ccccc1 | 9% | 5% | -1% | -1 | -1% | 11% | . | . | .
COc1ccc(-c2c[n+]3c(n2-c2ccccc2)SCC3)cc1 | 4% | 2% | 2.1µM* | 2 | -1% | -15% | 1% | -10% | 7.3µM*
CCSc1nn(CC(=O)Nc2cccc(CC)c2)c(N)c1S(=O)(=O)c1ccccc1 | . | . | ? | . | -1% | -16% | . | . | .
Cc1ccc2c(c1)S/C(=C/c1ccc[n+](C)c1)N2CCO | 2% | -3% | 2.6µM* | 0 | 4% | -16% | 0% | -17% | 6.5µM*
CN1CCN(C2CN(C3CCCC3)S(=O)(=O)C2)CC1 (stereo not given) | . | . | . | -3 | -1% | . | . | . | .
O=c1oc2ccccc2cc1-c1csc(Cc2nc(-c3ccc(Br)cc3)cs2)n1 | 7% | 10% | 2.9µM* | -4 | 0% | -16% | 2% | -3% | .
